This note sets out measurements from publication PMC10668032, “Altered binding affinity of SIX1-Q177R correlates with enhanced WNT5A and WNT pathway effector expression in Wilms tumor”.

Whole data set: some 33,000 sequences, median “e-score” near -0.05, cut for the highest 2% near 0.38. Only a selection was taken, and the highest values are over-represented in it overall.

The target in this assay is T1, SIX1-Q177R homeodomain (human, UniProt Q15475 108-198, Q177R).
T1 sequence: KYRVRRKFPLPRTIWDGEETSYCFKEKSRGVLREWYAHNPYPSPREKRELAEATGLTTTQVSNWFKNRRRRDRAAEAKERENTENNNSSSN
Description: universal protein binding microarray; Universal all-10-mer PBM (8x60K, AMADID 030236), 300 nM GST-tagged protein, Alexa Fluor 488 anti-GST; buffer, salt, pH and temperature not stated (as in Berger); high values mean tight binding. Conditions: protein: ivt; tags: N-terminal GST; dsDNA, one strand shown. In outline:
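Binding of GST-tagged homeodomains is given as 8-mer E-scores from the Universal PBM Analysis Suite. The proteins were produced by in vitro transcription/translation, quantified by anti-GST western blot against a recombinant GST standard curve, and applied in duplicate at 300 nM final concentration to universal 'all 10-mer' protein binding microarrays (8×60K format).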
As for ACCTGACA, the binding signal was found to be 0.228 ± 0.0625 E-score. As for CAGGTACA, the binding signal turned out to be 0.187 ± 0.0255 E-score. To ACTTCTAC belongs 0.182 ± 0.0104 E-score; to AGTGTGTA, 0.285 ± 0.00827 E-score. To CGTACACG belongs 0.405 ± 0.0112 E-score. As for CCGCAAGG, the binding signal came out at 0.15 ± 0.00344 E-score. The same measure for AACGGGTG: 0.314 ± 0.00327 E-score; for AAGGGTAT: 0.262 ± 0.0281 E-score; for GCGCGACA: 0.155 ± 0.0207 E-score. The same measure for ACACGCTA: 0.383 ± 0.0134 E-score; for AGACACCA: 0.458 ± 0.0134 E-score; for ATACGCCA: 0.151 ± 0.00585 E-score. To AACCCCAT belongs 0.169 ± 0.00626 E-score. On to GTGCACAC, for which the binding signal came to 0.271 ± 0.021 E-score.

Take GTGATACA: the binding signal turned out to be 0.172 ± 0.0198 E-score. To CACTGCCG belongs 0.26 ± 0.0036 E-score.

With AAAGAGTG, the binding signal worked out at 0.186 ± 0.0198 E-score. The same measure for GTGTTAGA: 0.41 ± 0.0163 E-score; for ACTGAGTG: 0.1766 ± 0.000721 E-score. The same measure for CACCAGTC: 0.2944 ± 0.00254 E-score; for CGGCTACG: 0.164 ± 0.00561 E-score. To GGTGCCAC belongs 0.195 ± 0.0196 E-score.
